Results taken from PubChem BioAssay (NCATS).
Inconclusive results are not listed. Active and inactive are the calls of the source. Calls follow the shape of the dose curve; as a rule, active = well fitted curve in the direction sought with a large enough effect; inconclusive = small, poorly fitted or top-dose-only effect, or another doubt; inactive = no such curve, though single readings can be large; an effect the other way counts as inactive or inconclusive.

molecular target: Cytochrome P450 3A4 (Homo sapiens) (UniProt P08684); experiment: qHTS Assay for Activators of Cytochrome P450 3A4 (AID 885); settings: recombinant CYP3A4, Luciferin-PPXE luminescence, 60 min; series mostly up to 57.1 µM; also: nearly all actives have a fitted effect of over 65% in size
Outline: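 CYP3A4 activity: Luciferin-PPXE O-dealkylation, 25uM substrate, 200mM KPO4, RT throughout. Read-out is luciferase luminescence; higher values reflect activation.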

Chain of Cytochrome P450 3A4 (Homo sapiens) (P08684 whole entry, looked up): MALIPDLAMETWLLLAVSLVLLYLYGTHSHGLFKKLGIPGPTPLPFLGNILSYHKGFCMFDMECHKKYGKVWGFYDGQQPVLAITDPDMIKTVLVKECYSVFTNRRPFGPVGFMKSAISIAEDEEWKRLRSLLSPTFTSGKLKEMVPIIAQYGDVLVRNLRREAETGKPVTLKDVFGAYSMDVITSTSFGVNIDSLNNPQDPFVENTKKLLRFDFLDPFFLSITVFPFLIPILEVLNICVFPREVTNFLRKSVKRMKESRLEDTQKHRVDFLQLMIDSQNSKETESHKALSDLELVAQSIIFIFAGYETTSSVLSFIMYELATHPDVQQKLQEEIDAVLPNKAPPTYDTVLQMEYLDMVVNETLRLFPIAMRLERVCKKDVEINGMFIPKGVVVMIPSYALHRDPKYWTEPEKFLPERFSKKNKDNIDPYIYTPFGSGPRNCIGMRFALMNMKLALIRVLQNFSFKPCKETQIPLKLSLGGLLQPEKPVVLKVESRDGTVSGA

Activity change, positive = activation, inactive:
CCCCCCC#CC1C=CC(OC(C)=O)C(COC(C)=O)O1 (centres undefined) -57.5% [at 11.4 µM], CO[C@H]1COC(=O)C/C=C\[C@H](C)[C@@H](OC)COC(=O)[C@H](C)COC(=O)C/C=C\[C@@H]1C -33.7% [at 11.4 µM], CO[C@H]1COC(=O)C/C=C\[C@H](C)[C@@H](OC)COC(=O)[C@@H](C)COC(=O)C/C=C\[C@@H]1C -56.2% [at 11.4 µM], CC(C)=NOCc1cccc(-c2cc(-c3ccccc3)no2)c1 -40.1% [at 11.4 µM]

Potency, inactive:
CCCC/C=C/C(NC(=O)c1ccc(C(F)(F)F)cc1)c1ccccc1 (centres undefined)

molecular target: Cytochrome P450 2D6 (Homo sapiens) (UniProt P10635); experiment: qHTS Assay for Inhibitors and Substrates of Cytochrome P450 2D6 (AID 891); settings: recombinant CYP2D6, luciferin-ME EGE luminescence; series mostly up to 11.4 µM;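 also: luciferin methyl ether substrate demethylated by CYP2D6 with NADPH regeneration; % is scaled to controls: 0 for no effect and ±100 for the full control effect; nearly all actives have a fitted effect of over 60% in size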
Outline: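 Luminescent read-out of luciferin formed by 5 nM human CYP2D6 demethylating 30 uM Luciferin-ME EGE (Km level) over 60 min at room temperature after NADPH regeneration addition. Data normalized to full inhibition by 1.43 uM quinidine.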

Chain of Cytochrome P450 2D6 (Homo sapiens) (P10635 whole entry, looked up): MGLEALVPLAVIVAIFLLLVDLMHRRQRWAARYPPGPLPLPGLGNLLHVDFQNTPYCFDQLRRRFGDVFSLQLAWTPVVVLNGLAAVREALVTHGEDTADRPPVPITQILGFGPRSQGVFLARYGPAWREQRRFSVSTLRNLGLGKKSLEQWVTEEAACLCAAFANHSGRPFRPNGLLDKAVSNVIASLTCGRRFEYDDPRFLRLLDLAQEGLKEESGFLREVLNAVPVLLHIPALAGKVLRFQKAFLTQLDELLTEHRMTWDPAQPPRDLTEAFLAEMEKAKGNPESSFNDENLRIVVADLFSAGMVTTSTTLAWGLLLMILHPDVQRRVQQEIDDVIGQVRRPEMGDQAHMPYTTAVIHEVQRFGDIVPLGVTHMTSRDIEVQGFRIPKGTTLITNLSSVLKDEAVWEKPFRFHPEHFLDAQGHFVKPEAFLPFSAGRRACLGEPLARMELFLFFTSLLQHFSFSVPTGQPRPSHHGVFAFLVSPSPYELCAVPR

Potency, inactive:
Cc1cc(C)cc(C#CC2C=CC(Oc3ccc(C4CCCC4)cc3)C(CO)O2)c1 (centres undefined), COC(=O)NC(CC(C)=O)c1cccc(C)c1 (centres undefined), CCOC(=O)OCC1OC(c2ccccc2)C=CC1Oc1ccc2oc(=O)cc(C)c2c1 (centres undefined), CC1CCC(C(=O)O)NC1c1cccc(N2CCOCC2)c1 (centres undefined), CCN1C(C)=C(C(=O)OC)C(c2ccccc2)N2C(=O)[C@@]3(C(=O)OC)O[C@@]12C1C(=O)N(c2ccccc2)C(=O)C13 (some centres undefined), C#CC(C)OC(=O)c1nnc2c3ccccc3n(COC)c2n1 (centres undefined), Cc1cc(=O)oc2cc(OC3C=CC(C#CC(C)(C)C)OC3CO)ccc12 (centres undefined), CCN1C(C)=C(C(=O)OC)C(c2ccccc2)N2C(=O)[C@](O)(C(=O)OC)CC(C(C)=O)=C12 (some centres undefined), COC(C(C)/C=C/CC(=O)OCCCc1ccccc1)C1CCCCC1 (centres undefined)
